High-throughput results as filed in PubChem BioAssay.
D1 ag: agonists of human D1 dopamine receptor. P21728. HEK293 T-REx D1 cells, calcium flux, agonist mode. activation, % at 2 µM. 1% of 360,000 active. AID 504660; further: 0% is about no effect
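Tetracycline-induced HEK293 TREx D1 cells, force-coupled to calcium signalling, were dye-loaded with a no-wash calcium kit. Compound was pin-added after a 10 s baseline. Fluorescence was read kinetically at 1 cycle/s for 180 s, with calcium rises flagged as agonism.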
D1 potentiator: potentiators of human D1 dopamine receptor. HEK293 TREx D1 cells, calcium flux, dopamine EC20 potentiation. potentiation, % at 10 µM. 0.036% of 360,000 active; in the data active means potentiation above about 30%; further: 0% is about no effect
TRHR PAM: allosteric enhancers of human TRH receptor; TRHR cells, fluo-8 calcium fluorescence, EC20 TRH enhancement; enhancement, % at 2 µM; 0.66% of 360,000 active; in the data active means enhancement above about 30%; further: 0% is about no effect
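TRHR-expressing cells loaded with fluo-8 calcium dye were read kinetically (ex 480/em 530) during compound addition, then stimulated with an EC20 of TRH (10 nM final). Enhancement of the Gq-mediated intracellular calcium response was scored.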
USP1-UAF1 inh: USP1/UAF1 (human) deubiquitinase inhibition; recombinant USP1/UAF1, Ub-Rhodamine cleavage fluorescence; 0.23% of 390,000 active; Potency, µM (top dose mostly 57.1 µM), without a hit: top-dose activity change, negative = inhibition, actives largely listed as inhibitors; O94782; active means well fitted inhibition curve with a large enough effect; inconclusive means small, poorly fitted or top-dose-only effect; inactive means no such curve, though single readings can be large or run the other way; further: potency means the concentration at half of the fitted maximal effect; on the % scale 0 is the no-effect control and ±100 the full control effect; nearly all actives have a fitted effect of over 60% in size
Target sequence (O94782 whole entry, looked up): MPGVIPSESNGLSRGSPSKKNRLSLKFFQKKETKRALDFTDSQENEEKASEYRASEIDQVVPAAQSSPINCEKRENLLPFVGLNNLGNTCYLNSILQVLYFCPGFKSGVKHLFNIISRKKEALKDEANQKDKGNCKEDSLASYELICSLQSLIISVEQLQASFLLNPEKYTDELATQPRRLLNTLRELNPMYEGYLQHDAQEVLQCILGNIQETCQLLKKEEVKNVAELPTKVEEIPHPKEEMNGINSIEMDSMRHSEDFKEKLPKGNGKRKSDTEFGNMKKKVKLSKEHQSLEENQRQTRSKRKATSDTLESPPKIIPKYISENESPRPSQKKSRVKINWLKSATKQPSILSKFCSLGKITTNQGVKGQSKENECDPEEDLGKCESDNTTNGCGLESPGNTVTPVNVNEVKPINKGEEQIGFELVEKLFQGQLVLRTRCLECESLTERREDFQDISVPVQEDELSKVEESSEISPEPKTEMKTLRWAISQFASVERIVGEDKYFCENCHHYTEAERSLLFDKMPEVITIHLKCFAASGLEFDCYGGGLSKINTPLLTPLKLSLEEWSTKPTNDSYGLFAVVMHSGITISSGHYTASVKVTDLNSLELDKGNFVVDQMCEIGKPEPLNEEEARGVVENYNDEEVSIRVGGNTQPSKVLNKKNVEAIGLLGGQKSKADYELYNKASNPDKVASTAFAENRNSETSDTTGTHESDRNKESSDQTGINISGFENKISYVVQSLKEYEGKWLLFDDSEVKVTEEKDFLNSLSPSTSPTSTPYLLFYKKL
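High-throughput fluorogenic screen: 1nM USP1/UAF1 complex, Ub-Rho substrate 150nM final, 50mM HEPES pH 7.8 with 0.5mM EDTA, 0.1 mg/ml BSA, 1mM TCEP and 0.01% Tween-20.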
D1 antagonist: antagonists of human D1 dopamine receptor | HEK293 TREx D1 cells, calcium flux, dopamine EC80; hits give low values | 3.2% of 360,000 active | activity change, negative = inhibition, % at 10 µM | P21728; in the data active means activity change below about -30%; further: on the % scale 0 is the no-effect control and ±100 the full control effect
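Using tetracycline-induced force-coupled D1 Hek293 cells and a calcium dye, signals were followed for 180 s after compound, then for 180 s after EC80 dopamine, to detect inhibitors.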
TRHR agonist: agonists of human TRH receptor; activation, % at 2 µM; TRHR cells, calcium flux fluo-8, FDSS agonist mode; P34981; AID 493084; 0.18% of 360,000 active; further: 0% is about no effect
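TRHR-expressing cells, plated overnight in medium with 10% serum, were loaded with fluo-8 calcium dye at room temperature. After a 10 s baseline, library compound was pin-added and calcium release was recorded kinetically (ex 480/em 530) as agonist response.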
Starred values were filed as active, the others as inactive; ? = inconclusive; · = no result shown. This is a sample that favours compounds with a hit; in the whole collection about 4.4% have one here. Unless noted, no stated cut-off is given here; in the data, active means activation above about 30%; inactive means the rest.

SMILES	D1 ag	D1 potentiator	TRHR PAM	USP1-UAF1 inh	D1 antagonist	TRHR agonist
c1ccc(Nc2nc3ccccc3n3cnnc23)cc1	-0.2	-0.5	34.2*	?	11.7	-0.6
CC(C)CN1C(=O)C(=O)N(CC(=O)NC2CCCc3ccccc32)C1=O (configuration not stated)	0.7	-3.5	4.8	-14.0%	-1.6	0.8
CC(=O)Nc1ccc(C2=NNC(=Nc3ccc(S(=O)(=O)N4CCOCC4)cc3)SC2)cc1	1.2	6.2	-8.3	15.8µM*	1.1	0.3
COC(=O)c1ccc(NS(=O)(=O)c2ccc3[nH]c(=O)oc3c2)cc1	0.0	-11.7	2.5	-10.0%	-30.2*	0.1
C/C=C(\C)C(=O)Nc1cccc(C2=NOC3(C2)C[C@H](C(N)=O)N(C(=O)c2cc([N+](=O)[O-])cc([N+](=O)[O-])c2)C3)c1 (some centres not stated)	4.9	-4.5	5.2	-26.7%	-64.4*	0.2
COCCN1CCn2c(nc3cc(NC(C)=O)ccc32)C1	0.7	-4.0	4.5	-5.7%	-0.6	0.7
CC(=O)N1CCCc2cc(S(=O)(=O)N3CCCC(C(=O)Nc4ccc(F)cc4F)C3)ccc21 (configuration not stated)	2.0	-3.1	3.1	11.9%	-8.3	0.0
O=C(Nc1nc(-c2ccc(F)cc2)cs1)c1cccc(N2C(=O)CCC2=O)c1	2.7	-7.7	-3.7	-16.9%	-0.6	-0.2
COc1ccc(NC(=O)c2n[nH]c(=O)c3ccccc23)cc1S(=O)(=O)N1CCCCC1	1.2	-1.1	-3.5	-11.5%	-38.7*	0.1
Cc1cc2c(s1)c1cnn(Cc3ccc(F)c(Cl)c3)c(=O)c1n2C	0.4	-4.3	0.3	·	-11.3	-0.4
CC(OC(=O)c1ccccc1C(=O)N(C)C1CCCCC1)C(=O)NC1(C#N)CCCCC1 (configuration not stated)	1.0	-5.0	-2.0	-3.0%	20.9	0.3
COc1ccc(NC(=O)c2ccc(NC(=O)CSc3nc(N)cc(=O)[nH]3)cc2)cc1	1.5	-1.6	3.8	-7.8%	-45.2*	-0.2
CNC(=O)c1[nH]cnc1C(=O)N[C@@H](C)C(=O)OCc1ccccc1	7.4	2.7	0.3	-21.4%	-33.5*	-1.2
O=C(Cn1c(=O)n(Cc2nc(-c3ccccc3)no2)c(=O)c2cc3c(cc21)OCO3)Nc1cccc(C(F)(F)F)c1	5.3	2.0	3.3	-15.9%	2.5	1.2
N=c1c2c(-c3ccccc3)c(-c3ccccc3)n(Cc3ccccc3)c2ncn1CCCn1ccnc1	118.5*	2.3	-3.2	-17.5%	-9.5	5.3
CCS(=O)(=O)c1nc(S(=O)(=O)c2ccc(Cl)cc2)c(NCc2ccc(Cl)cc2)s1	1.6	-2.1	-2.2	-4.0%	-8.1	0.5
Cc1cc(C(F)(F)F)n2ncc(C(=O)O)c2n1	4.4	·	4.5	-23.7%	-31.0*	1.2
CCN(CCNC(=O)C1CCN(Cc2nc(-c3cccc(Cl)c3)oc2C)CC1)c1ccccc1	47.4*	-5.2	-6.0	-18.2%	-43.9*	0.1
CCCCNC(=O)C1CCCN(S(=O)(=O)CCC)C1 (configuration not stated)	-1.0	1.3	-2.6	-12.6%	-31.6*	-0.1
CN(CC(=O)Nc1ccc(Cl)c(C(F)(F)F)c1)C(=O)c1ccc(OCC2CCCO2)cc1 (configuration not stated)	3.4	-19.6	5.1	-6.5%	-48.9*	1.5
N#CC(C#N)=C/C(C#N)=C(/N)N1CCN(c2ccc(Cl)cc2)CC1	3.7	-3.6	-1.7	-6.8%	-40.4*	-0.5
CC1CCN(c2nnc(-n3cccc3CNc3cccc(F)c3)s2)CC1	1.1	-8.1	-0.9	-18.6%	-16.6	-0.7
CCn1c(=O)c2sccc2n2c(CCC(=O)N3CCN(c4ccc(C(C)=O)cc4)CC3)nnc12	-0.6	-0.9	15.4	-20.7%	2.5	-0.5
O=C(C1=C(O)C(=O)N(CCN2CCOCC2)C1c1cccc(Br)c1)c1cccs1 (configuration not stated)	4.3	2.2	1.4	-20.3%	-6.2	-2.7
CC1(c2ccc(Cl)cc2)CC(C)(C)N(C(=O)c2cccc(F)c2)c2ccccc21 (configuration not stated)	-0.2	-0.6	-8.7	-25.7%	14.8	1.8
SMILES	D1 ag	D1 potentiator	TRHR PAM	USP1-UAF1 inh	D1 antagonist	TRHR agonist
Cc1cccc(-c2nc(CN3CCN(Cc4cccc(F)c4)CC3)c(C)o2)c1	1.8	-4.8	31.4*	-17.8%	0.9	0.0
COc1ccc(OC)c(NC(=O)CCN2CC(C)OC(C)C2)c1 (configuration not stated)	0.4	3.6	-4.3	-2.5%	6.8	0.2
NS(=O)(=O)c1ccc(NC(=O)c2ccccc2Cl)cc1	1.8	-1.6	10.0	4.0%	7.1	1.0
CCCCc1cc(=O)oc2cc(C)cc(O)c12	18.1	-8.6	-7.0	-10.3%	-34.7*	4.7
CC(=O)N(CCN(C(C)=O)c1ccccc1)c1ccccc1	5.4	5.0	-11.0	-5.3%	-0.3	0.4
Cc1nn(C)c2c1c(C(F)(F)F)cc(=O)n2C(C)C(=O)NCCC(C)C (configuration not stated)	0.3	2.3	-0.5	-4.5%	-3.0	-0.4
O=S(=O)(c1ccccc1)N1CCN(C(=S)NCCCN2CCOCC2)CC1	0.5	5.5	-1.6	10.0%	-46.3*	0.0
CC(C)=CCC/C(C)=C/CC/C(C)=C/CC/C(C)=C/CC1=C(C)C(=O)c2ccccc2C1=O	0.0	-1.5	-5.6	-24.0%	-10.0	-0.3
O=C(/C=C/c1ccccc1)Nc1nc(-c2ccncc2)cs1	1.9	-1.0	-4.5	-20.1%	-5.7	0.2
CC(NCc1ccccc1)C1COc2ccccc2O1 (configuration not stated)	1.6	-2.8	31.3*	-6.1%	9.9	0.0
Cc1ccc(NC2=C(Cl)C(=O)OC2OC(=O)c2ccco2)cc1 (configuration not stated)	4.5	-1.2	-5.3	-12.8%	-20.7	0.2
Cc1ccc(-c2nnn(CC(=O)N(c3cccc(O)c3)C(C(=O)NC(C)(C)C)c3cccs3)n2)o1 (configuration not stated)	1.8	-2.6	-1.1	-5.5%	2.0	0.0
CCOCCn1ccc2c(OCC(=O)Nc3ccc(C(N)=O)cc3)cccc2c1=O	3.8	0.3	1.0	-6.2%	·	1.4
CC1CCN(c2ccc(-c3cccc(NS(=O)(=O)c4ccc(F)cc4F)c3)nn2)CC1	2.8	-0.8	4.2	-15.7%	-7.7	-0.3
CCOc1ccc(NC(=O)c2ccc(-c3nc(COc4ccccc4)c(C)o3)cc2)cc1	-1.0	2.2	1.6	-15.7%	6.8	1.0
COc1ccc(-c2noc(CCC(=O)Nc3cccc(C)c3)n2)cc1	6.5	-4.0	2.2	-3.6%	-44.6*	-0.8
CCCSc1nc2c(c(=O)[nH]1)C(c1ccc(O)c(OCC)c1)CC(=O)N2 (configuration not stated)	3.7	-1.4	-2.4	-2.9%	13.5	-1.8
CCOC(=O)c1c(NC(C)=O)c2c3c(sc2n1Cc1nc(-c2ccccc2Cl)oc1C)CCCC3	1.8	-2.2	-5.8	-22.6%	-5.5	0.4
O=C(O)c1cccc(-c2ccc(/C=N/Nc3ccc([N+](=O)[O-])cc3)o2)c1	102.9*	2.6	14.1	?	4.2	70.2*
Cc1coc2cc3oc(=O)c(CC(=O)NCCc4ccccc4)c(C)c3cc12	4.2	2.5	1.2	?	-1.3	0.1
